Drawing on PubChem BioAssay, this text covers z-score for 15 compounds.

A short description of test [1]: A549 cell viability effects, profiling panel, calcein-AM fluorescence, 48 h, basal (AID 1162). The following applies: higher = more signal.
Test [2] can be described thus: adipocyte viability effects, profiling panel, cell-based, 3T3-L1 adipocytes, calcein-AM fluorescence, 48 h, basal (AID 1163). The conditions noted are these: 3T3-L1 adipocytes viability, higher = more signal.
Test [3] in a line: HepG2 cell viability effects, profiling panel, calcein-AM fluorescence, 48 h, basal (AID 1164). The following applies: higher = more signal.
Test [4] in a line: MM1S cell viability effects, profiling panel, calcein-AM fluorescence, 48 h, basal (AID 1165).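 Also: viability of MM1S multiple myeloma cells under basal unstimulated conditions.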 The conditions noted are these: higher = more signal.
Test [5] is described as follows: basal RPMI8226 viability, no added stimulus, profiling panel, cell-based, calcein-AM fluorescence, 48 h, PK04 Diversity Set (AID 1166).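 Also: cells grown under basal conditions without added stimulus.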 The following applies: RPMI8226 myeloma viability, higher = more signal.
Test [6] can be described thus: basal HepG2 mitochondrial membrane potential changes, profiling panel, cell-based, JC-1 fluorescence, 24 h, 100 nL compound (AID 1167). The conditions noted are these: higher = more signal.
Test [7] is described as follows: basal 3T3-L1 adipocyte mitochondrial potential changes, profiling panel, cell-based, JC-1 fluorescence, 3T3-L1 adipocytes, 24 h, 100 nL compound (AID 1168). The following applies: JC-1 mitochondrial fluorescence, higher = more signal, called active from +8 up or from −8 down.
The nature of test [8]: basal RPMI8226 mitochondrial membrane potential changes, profiling panel, cell-based, JC-1 fluorescence, 24 h, 100 nL compound (AID 1169). The conditions noted are these: RPMI8226 myeloma, JC-1 mitochondrial potential fluorescence, higher = more signal.
Test [9] in a line: basal MM1S mitochondrial membrane potential changes, profiling panel, cell-based, JC-1 fluorescence, 24 h, 100 nL compound (AID 1170). The following applies: higher = more signal.
A short description of test [10]: A549 lung cancer cell viability effects, profiling panel, resazurin fluorescence, 24 h, PK04 Diversity Set (AID 1171). The conditions noted are these: higher = more signal, called active from +8 up or from −8 down. In general terms: Resazurin is reduced to fluorescent resorufin, in cell work by metabolically active cells.

The structures appear in SMILES notation. The source made the active and inactive calls.
Also: test concentration not given here.

For `COc1ccc(CCNC(=O)[C@@]2(c3ccc([N+](=O)[O-])cc3)CC(=O)N(C3CCCCC3)[C@@H]2c2ccc(CO)cc2I)cc1`, the z-score was 0.507 in test [1]; 0.969 in test [2]; -0.348 in test [3]; -2.41 in test [4]; -2.58 in test [5]; 1.31 in test [6]. For the same compound, the z-score in [7] is 0.72 (inactive); in test [8], -0.293; in test [9] it was 0.379; in [10], -1.11 (inactive).

Take `CCCCC(=C=CC[C@H](O)c1cccc(OCCO)c1)C[C@H](O)c1cc(Cl)cc(Cl)c1O`: the z-score is 0.827 in test [1]; -0.241 in test [2]; 0.358 in test [3]; -3.12 in test [4]; -1.24 in test [5]; 0.0773 in test [6]. Also, the z-score was 0.309 (inactive) in test [7], -0.00147 in test [8], -1.05 in test [9] and 1.57 (inactive) in [10].

In the case of `O=C1O[C@H](c2ccccc2)[C@H](c2ccccc2)N2[C@H]1[C@@H](C(=O)N1CCCCCCC1)[C@]1(C(=O)Nc3ccc(C#CCCO)cc31)[C@H]2c1ccc(O)cc1`, the z-score is 1.53 in test [1]; 0.0496 in test [2]; 1.22 in test [3]; -0.149 in test [4]; 0.0392 in [5]; 0.638 in [6]. Also, the z-score in test [7] is 0.547 (inactive); in test [8], -0.146; in test [9] it was -0.979; in [10], 0.798 (inactive).

Regarding `C=CCNC(=O)[C@H]1[C@@H]2C(=O)O[C@@H](c3ccccc3)[C@@H](c3ccccc3)N2[C@@H](c2ccc(OCCO)cc2)[C@]12C(=O)N(C(=O)OCCOC)c1ccc(C#CCNC(N)=O)cc12`, the z-score was 0.0935 in test [1]; -0.585 in test [2]; 0.854 in [3]; 0.952 in [4]; 1.27 in test [5]; 0.0391 in [6]. Besides, the z-score in test [7] was 0.668 (inactive); in [8], -0.596; in test [9], -0.919; in test [10], -0.226 (inactive).

With `CCCC=C(CCC)[C@@H](NC(=O)c1ccc(C(=O)OC)cc1)c1ccc(C(=O)OC)cc1`, the z-score in [1] is -1.48; in test [2], -0.454; in test [3], -1.54; in test [4], -1; in test [5], -1.59; in test [6], -0.261. In addition, the z-score in test [7] is -1.28 (inactive); in test [8] it was -0.342; in test [9], -1.15; in test [10] it was 0.69 (inactive).

As for `COC(=O)[C@@]1(Cc2ccccc2)[C@H]2c3cc(C(=O)N(C)C)n(CCF)c3C[C@H]2CN1C(=O)c1ccccc1`, the z-score was -1.23 in test [1]; -0.386 in test [2]; -0.561 in [3]; 0.258 in test [4]; -0.57 in test [5]; 0.376 in test [6]. The z-score is -0.874 (inactive) in [7], 0.328 in test [8], -0.294 in [9] and -0.818 (inactive) in [10].

`O=C1c2ccccc2[C@](Cc2ccccc2I)(C(=O)NCCN2CCOCC2)[C@H](c2ccc(CO)cc2)N1Cc1ccccc1C(F)(F)F`: the z-score in [1] was 0.368; in test [2] it was 0.469; in test [3] it was -0.103; in test [4], -1.98; in [5], -2.7; in test [6], 1.5. The z-score was 0.0392 (inactive) in test [7], -0.876 in [8], -0.601 in test [9] and -0.577 (inactive) in [10].

Take `COCCOC(=O)N1C(=O)[C@@]2(c3cc(C#CC4=CCCCC4)ccc31)[C@H](c1ccc(O)cc1)N1[C@H](c3ccccc3)[C@H](c3ccccc3)OC(=O)[C@H]1[C@@H]2C(=O)N1CCc2cc(OC)c(OC)cc2C1`: the z-score is -0.565 in test [1]; -0.154 in test [2]; -0.493 in test [3]; 0.0055 in test [4]; -1.33 in test [5]; 0.0573 in test [6]. The z-score in [7] was 1.8 (inactive); in test [8], -1.11; in test [9], -0.432; in [10], 0.0836 (inactive).

In the case of `COc1c(C)cc(-c2cc3c(c(CCc4ccccc4)n2)[Si](C(C)C)(C(C)C)O[C@H]3c2ccccc2)cc1C`, the z-score is -0.216 in test [1]; -0.945 in [2]; 0.297 in [3]; -3.19 in [4]; -3.11 in [5]; -2.39 in [6]. Further, the z-score in [7] was -0.729 (inactive); in [8], -1.04; in test [9], -1.24; in test [10] it was 0.453 (inactive).

As for `[N-]=[N+]=NCc1ccccc1[C@H]1OC(c2ccc(OCCCO)cc2)=N[C@@]1(CCS(=O)(=O)c1ccccc1)C(=O)O`, the z-score is 0.0952 in test [1]; 0.0313 in [2]; 0.35 in test [3]; 0.263 in test [4]; -0.829 in test [5]; -1.24 in test [6]. Moreover, the z-score in test [7] is -1.02 (inactive); in test [8], -0.278; in test [9] it was -0.479; in test [10], 0.355 (inactive).

For the compound `CN1C(=O)C2CC=C(C3=CCO[C@@H]3[C@H]3CCCN3S(=O)(=O)c3ccccc3[N+](=O)[O-])CC2C1=O` (stereo not given in full), the z-score in test [1] was -0.477; in test [2], 0.102; in [3], 0.302; in test [4], -0.355; in [5], -0.0289; in [6], -1.25. Besides, the z-score is -0.655 (inactive) in test [7], -0.12 in test [8], -0.242 in test [9] and 0.47 (inactive) in test [10].

With `O=C1C2C=CC(C(O)C3CC=CCC3)N(Nc3ccc([N+](=O)[O-])cc3)C2C(=O)N1c1ccccc1` (stereo not given), the z-score is -0.562 in test [1]; 0.243 in [2]; -1.55 in test [3]; 0.25 in [4]; -0.738 in test [5]; -1.02 in test [6]. The z-score in test [7] is -1.43 (inactive); in test [8], -0.374; in test [9] it was 0.000383; in test [10], -0.383 (inactive).

For the compound `CN1C(=O)C2C=CC(C(O)c3cccs3)N(N(c3ccccc3)c3ccccc3)C2C1=O` (stereo not given), the z-score was -0.404 in test [1]; -1.97 in test [2]; 0.44 in test [3]; 0.442 in [4]; 0.398 in test [5]; 0.27 in test [6]. Besides, the z-score was -1.02 (inactive) in test [7], -0.24 in test [8], -0.694 in [9] and -0.659 (inactive) in [10].

Consider `C=C(C(=O)CC[C@@H](OC(=O)c1ccccc1-c1ccccc1C(=O)O)c1ccc(CO)o1)C(C)C`, for which the z-score is -0.656 in [1]; 0.231 in test [2]; 0.473 in test [3]; -1.33 in test [4]; -0.951 in test [5]; -1.54 in test [6]. For the same compound, the z-score in test [7] was -0.747 (inactive); in test [8], -0.479; in [9], -0.0298; in [10] it was -0.359 (inactive).

Take `CCOC(=O)C[C@H]1[C@H](OC(=O)Cc2ccc3c(c2)OCO3)[C@@H](NC(=O)CC(C)C)c2cc(OCCCO)ccc2N1C(=O)c1ccc2ccccc2n1`: the z-score was 0.415 in [1]; 1.37 in [2]; -0.236 in test [3]; 0.383 in test [4]; -0.577 in test [5]; 0.218 in test [6]. For the same compound, the z-score in [7] was 0.0499 (inactive); in test [8] it was 0.01; in test [9] it was -0.659; in test [10], 0.194 (inactive).
